{"source": "PubChem BioAssay AID1159580", "about": "(chemical genetic matrix, 2015)", "assay": "chemical genetic growth profiling, strain panel (AID 1159580);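 further: tested at 20 µM; growth read once vehicle control cultures reached saturation at 30 °C; 1 = growth at the plate median or of vehicle wells; lower values mean less growth of the strain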", "settings": "S. cerevisiae deletion strains, growth OD", "note": "Hit rate of the full screen: of about 5,500 compounds, about 2,000 (36%) were called active. Not shown: some 18% with an inconclusive outcome. Some of the results follow. Values without a mark were called inactive. No stated cut-off is given here; in the data, active means normalized growth mostly below about 0.91 (no sharp cut-off); inconclusive means no clear call, values can overlap the other calls; inactive means mostly above about 0.92.", "data": [{"smiles": "C[C@H](Cc1ccc(O)c(O)c1)[C@@H](C)Cc1ccc(O)c(O)c1", "values": [{"measurement": "normalized growth", "setting": "locus YAL013W, strain DEP1, hits give low values", "value": "0.783 (active)"}, {"measurement": "normalized growth", "setting": "locus YAL040C, strain CLN3, hits give low values", "value": 1.07}, {"measurement": "normalized growth", "setting": "locus YCL061C, strain MRC1 (second series), hits give low values", "value": "0.811 (active)"}, {"measurement": "normalized growth", "setting": "locus YDR363W, strain ESC2, hits give low values", "value": "0.745 (active)"}, {"measurement": "normalized growth", "setting": "locus YER002W, strain NOP16, hits give low values", "value": 0.979}, {"measurement": "normalized growth", "setting": "locus YGR078C, strain PAC10, hits give low values", "value": 0.986}, {"measurement": "normalized growth", "setting": "locus YNL153C, strain GIM3, hits give low values", "value": 0.863}, {"measurement": "normalized growth", "setting": "locus YNL175C, strain NOP13, hits give low values", "value": 0.946}, {"measurement": "normalized growth", "setting": "locus YNL197C, strain WHI3, hits give low values", "value": 0.969}, {"measurement": "normalized growth", "setting": "locus YNL224C, strain SQS1, hits give low values", "value": 0.966}, {"measurement": "normalized growth", "setting": "locus YNL322C, strain KRE1, hits give low values", "value": "0.478 (active)"}, {"measurement": "normalized growth", "setting": "locus YOR083W, strain WHI5 (second series), hits give low values", "value": 0.925}, {"measurement": "normalized growth", "setting": "locus YPL055C, strain LGE1, hits give low values", "value": "0.77 (active)"}, {"measurement": "normalized growth", "setting": "locus YPL241C, strain CIN2, hits give low values", "value": "0.578 (active)"}]}]}
